Compounds with a hit are over-represented: about 7.5% of the library has one in this group of screens.
SMN2 splice up – increases expression of the SMN2 splice variant; HEK293 SMN2-luciferase splicing reporter, luminescence, 30-36 h; AID 1458; hit rate 2.8% among 210,000; Potency, µM (top dose mostly 46.1 µM), inactives show at the highest dose activity change, positive = activation, usual class: activators; further: % of control where 0% means no effect; nearly all actives have a fitted effect of over 55% in size
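HEK293 cells carry an SMN2 […]–luciferase reporter in which exon 7 inclusion puts luciferase in frame. Cells were plated 10-12 h before compound addition, then incubated 30-36 h at 37C. ONE-Glo luminescence was read; sodium butyrate at 4.5 mM final served as control.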
Rab9 promoter act – activators of Rab9 promoter. Potency, µM (doses to about 9.22 µM), inactives show at the highest dose activation, negative = inhibition, hits mostly activators. hit rate 2.8% among 320,000. Huh7 Rab9 promoter-luciferase reporter, luminescence, 24 h; further: % of control where 0% means no effect; nearly all actives have a fitted effect of over 60% in size
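Rab9 promoter-driven luciferase in stably transfected Huh7 cells; 1500 cells/well rested 2 h, exposed to compound in DMSO for 24 h at 37 °C, 5% CO2. Luminescence read 10 min after adding luciferase reagent at ambient temperature.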
NPC1 prom act – activates the NPC1 promoter. Huh7 NPC1 promoter luciferase reporter, 24 h. Potency, µM (titrated, usually from 9.22 µM), for the others: at the highest dose activation, actives largely listed as activators. hit rate 2.4% among 320,000; further: % of control where 0% means no effect; nearly all actives have a fitted effect of over 60% in size
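Cells: Huh7 expressing luciferase under the NPC1 promoter, 1500/well. Seeded 2 h, compound added, incubated 24 h at 37 °C. Luciferase reagent, 10 min ambient, then luminescence.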
ELG1 genotox – inducers of genotoxicity in HEK293T ELG1-luciferase cells; HEK293T ELG1-luciferase reporter, luminescence, 16 h; Potency, µM (top dose mostly 46 µM), for inactives: at the highest dose activity change, positive = activation, hits mostly activators; hit rate 1.3% among 330,000; further: % of control where 0% means no effect; nearly all actives have a fitted effect of over 60% in size
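16 hr compound incubation (37 °C, 5% CO2) of HEK293T cells carrying luciferase-tagged ELG1; luciferase then measured by ONE-Glo luminescence after 30 min at RT.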
FLuc counter – counter-screen for miR-21 project: firefly luciferase inhibitors or activators; Potency, µM (titrated, usually from 57.5 µM), for inactives: top-dose activity change, negative = inhibition, actives largely listed as inhibitors; hit rate 6.9% among 360,000; purified FLuc, Km substrates, luminescence inhibition; P08659;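 further: plate controls were vehicle for no effect and reference inhibitor for full effect; nearly all actives have a fitted effect of over 55% in size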
Target sequence (P08659 whole entry, looked up): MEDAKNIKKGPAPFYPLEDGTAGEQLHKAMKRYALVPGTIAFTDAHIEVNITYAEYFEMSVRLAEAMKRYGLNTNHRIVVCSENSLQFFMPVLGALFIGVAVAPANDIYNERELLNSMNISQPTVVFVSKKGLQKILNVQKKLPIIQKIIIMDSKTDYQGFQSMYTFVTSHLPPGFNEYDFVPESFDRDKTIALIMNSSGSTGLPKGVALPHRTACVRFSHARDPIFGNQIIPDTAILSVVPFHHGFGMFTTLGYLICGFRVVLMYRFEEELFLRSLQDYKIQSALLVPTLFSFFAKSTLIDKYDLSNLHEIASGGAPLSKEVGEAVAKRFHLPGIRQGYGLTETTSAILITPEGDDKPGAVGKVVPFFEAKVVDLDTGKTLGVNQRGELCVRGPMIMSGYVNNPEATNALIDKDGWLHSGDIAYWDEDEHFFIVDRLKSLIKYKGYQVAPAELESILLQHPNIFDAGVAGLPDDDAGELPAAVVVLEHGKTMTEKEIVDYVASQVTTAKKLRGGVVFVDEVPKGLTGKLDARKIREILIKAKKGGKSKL
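Purified P. pyralis luciferase (10nM final) with 10uM D-luciferin and 10uM ATP (Km levels) in 50mM Tris acetate pH 7.5, 10mM Mg acetate, 0.01% Tween-20, 0.05% BSA; qHTS 6-point titration, ~60 µM downward; luminescence read.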
Active calls of the source: *; ? = inconclusive; . = not tested or not shown; [ ] = remark or other dose. The call rests on the fitted dose curve; in most records, active means well fitted curve in the direction sought with a large enough effect; inconclusive means small, poorly fitted or top-dose-only effect, or another doubt; inactive means no such curve, though single readings can be large; an effect the other way counts as inactive or inconclusive. Potency means the concentration at half of the fitted maximal effect.

SMILES	SMN2 splice up	Rab9 promoter act	NPC1 prom act	ELG1 genotox	FLuc counter
O=C(N/N=C/c1cccs1)c1n[nH]c2c1CCC2	5µM*	?	?	?	3.4µM*
CCn1c(C)nc2cc(NC(=O)Nc3cccc(C(C)=O)c3)ccc21	.	?	2.8µM*	-9%	1.5µM*
CCS(=O)(=O)n1nc(-c2ccc(Cl)cc2)nc1SCc1ccccc1	14µM*	?	29%	17%	15µM*
Cc1[nH]c2ccccc2c1C(=O)C(=O)N(C)C1CCCCC1	.	-9%	-3%	0%	-10%
CN1CCC(=O)N([C@H](CSc2ccc(Br)cc2)c2ccccc2)CC1	.	?	?	?	17µM*
Cc1ccccc1OCC(=O)Nc1nnc(-c2ccco2)s1	.	-2%	-1%	2%	-2%
COc1ccccc1NC(=O)CCCn1c(=S)[nH]c2ccccc2c1=O	-43%	-6%	-3%	-4%	1%
CCCC(=O)Nc1ccccc1NC(=O)c1ccc2c(c1)OCO2	.	10%	2%	1%	0%
CCN(CCCNC(=O)CNC(=O)Cn1cnc2ccccc2c1=O)c1ccccc1	20%	2%	0%	5%	4%
Cc1ccc2nc(-c3ccc(N4C(=O)CC(N5CCN(CCO)CC5)C4=O)cc3)sc2c1 (stereo not given)	18%	10%	11%	?	8.5µM*
CCOc1ccc(NC(=O)CN(C)C(=O)c2ccccc2OCCOc2ccccc2)cc1OCC	.	-2%	-4%	-10%	0%
CCOC(=O)c1c(C)[nH]c(C)c1C(=O)COC(=O)c1ccc(S(=O)(=O)C(F)F)cc1	.	-5%	-1%	0%	1%
CNc1ccc(/C=C2\CSc3ccccc3C2=O)cc1[N+](=O)[O-]	-51%	14%	10%	?	0.76µM*
COc1ccc(N/C=C/C(=O)c2ccc(Cl)cc2)cc1	4.5µM*	0.71µM*	0.79µM*	3.7µM*	0.6µM*
CS(=O)(=O)N1N=C(c2ccc(Br)cc2)CC1c1cccs1 (stereo not given)	29%	?	?	?	15µM*
CC(C)CC1Nc2ncnc(N3CCN(c4ccccn4)CC3)c2N(Cc2ccc(Cl)cc2)C1=O (stereo not given)	.	.	.	4%	.
Cc1nc(C)c(-c2csc(NCc3ccccc3)n2)s1	-40%	10%	24%	9%	?
COc1ccccc1NC(=O)c1cc(-c2ccc(OC)c(OC)c2)nc2ccccc12	.	2%	0%	-1%	9.5µM*
O=C(Nc1ccc(O)c(C(=O)O)c1)c1ccc2c(c1)C(=O)N(CC1CCCO1)C2=O (stereo not given)	-10%	-1%	-5%	0%	9.5µM*
Cc1cccc(OCC(=O)O/N=C(\N)c2ccccn2)c1	?	14%	27%	?	17µM*
O=C(Nc1ccc(C(=O)N2CCN(c3cccc(Cl)c3)CC2)cc1)c1nsc2ccccc12	.	.	.	.	4.3µM*
Cn1c(SCC(=O)N/N=C/c2ccco2)nc2ccccc21	8%	1%	1%	0%	4%
CCC(C)(C)C1CCc2c(sc(NC(=O)c3ccccc3C(=O)O)c2C#N)C1 (stereo not given)	.	1%	-3%	-7%	11µM*
C/C(=N\Nc1cc(C)nc(NCc2ccccc2)n1)c1cccc([N+](=O)[O-])c1	.	-5%	1%	-2%	12µM*
COc1ccc(C(=O)O/N=C(\N)c2ccccc2Cl)cc1OC	.	-2%	-1%	?	?
SMILES	SMN2 splice up	Rab9 promoter act	NPC1 prom act	ELG1 genotox	FLuc counter
CCOC(=O)c1c(C)[nH]c(C(=O)COC(=O)C23CC4CC(CC(Cl)(C4)C2)C3)c1C	22%	-5%	-4%	-2%	1%
O=C(NCc1ccco1)c1cc(-c2ccc(F)cc2)on1	21%	2.8µM*	2.5µM*	?	?
COc1cccc(/C=C/C(=O)c2ccc[nH]2)c1	?	3.2µM*	3.2µM*	3.7µM*	2.1µM*
CC12CCC(C(=O)Nc3nc4ccc(Br)cc4s3)(OC1=O)C2(C)C (stereo not given)	?	?	?	14%	19µM*
COc1ccc(-n2c(C)cc(C(=O)COC(=O)c3ccc(O)cc3O)c2C)cc1	.	-16%	-4%	-4%	?
COc1ccccc1N1C(=O)S/C(=C\c2ccc(C)s2)C1=O	.	3.5µM*	?	?	-21%
Cc1nc(-c2ccccn2)sc1C(=O)Nc1ccc(F)cc1F	8%	4µM*	10%	?	-16%
Cc1csc(NC(=O)Cc2ccc(F)cc2)n1	.	3.5µM*	?	?	?
C(=N\Nc1nc(-c2ccccc2)cs1)/c1ccco1	14µM*	3.2µM*	2.8µM*	?	2.7µM*
COc1ccccc1/C=C/C(=O)Nc1ccc2c(c1)OCCO2	2.8µM*	0.71µM*	?	?	0.85µM*
CS(=O)(=O)N(Cc1ccc(Cl)cc1)c1ccc(C(=O)NCCC2=CCCCC2)cc1	0%	-2%	1%	1%	2%
COc1ccc2c(c1)c(CC(=O)O)c(C)n2Cc1ccc(F)cc1	-1%	.	.	.	.
O=Nc1c(-c2c(O)[nH]c3ccccc23)[nH]c2ccccc12	13µM*	?	4.6µM*	.	.
O=C(O)c1n[nH]c2c1CC(C1CCCCC1)CC2 (stereo not given)	.	2%	-1%	2%	2%
COc1cccc(-c2nccc(NCc3cccc(C)c3)n2)c1	11µM*	.	.	.	.
N#CCCN1CCN(C(=S)c2ccc(-c3ccc(Cl)c(Cl)c3)o2)CC1	9%	26%	13%	?	15µM*
CN1CCN(c2nc3ccccc3nc2C(C#N)C(=O)OC2CCCCC2)CC1 (stereo not given)	-10%	0%	0%	-4%	-2%
CCOC(=O)c1cnn(-c2nc(-c3ccccc3F)cs2)c1C(F)(F)F	-7%	5%	0%	3%	-11%
O=C(O)CCCCCNS(=O)(=O)c1ccc2c3c(cccc13)C(=O)N2	.	5%	-5%	-14%	3%
Cc1ccc(/C=C/C(=O)OCc2nc(N)nc(Nc3ccccc3C)n2)o1	5%	-1%	-2%	-4%	-18%
COc1ccc(C(=O)Nc2cccc(OC(=O)c3ccc(C)c(C)c3)c2)cc1	?	24%	?	10%	11µM*
Cc1ccc(S(=O)(=O)NNC(=O)c2cnn(-c3ccc(Cl)cc3)c2C(F)(F)F)cc1	.	-4%	2%	-5%	0%
Cc1nn(CC(=O)NC2(C#N)CCCCC2)c(C)c1[N+](=O)[O-]	.	10%	0%	-2%	3%
O=C(CSc1ncnc2c1cnn2-c1ccc(F)cc1)NC1CCCC1	.	-32%	-17%	-2%	-1%
CC1=NN(C(N)=S)C(=O)C1N=Nc1ccc(Cl)cc1 (stereo not given)	.	4µM*	4µM*	7.3µM*	3.4µM*
COc1cc(C(C)=O)cc(OC)c1O	0%	.	.	.	.
COc1ccc(NC(=O)c2ccccc2NC(=O)c2ccccc2C(=O)O)c(OC)c1	.	-4%[1.84 µM]	-3%	13%	-13%
